Potency data for eight molecules are collected here from PubChem BioAssay (Tox21).

The nature of assay [1]: Nuclear factor erythroid 2-related factor 2/antioxidant responsive element (Nrf2/ARE) small molecule agonists: qHTS cell viability counter screen in human keratinocytes (AID 1919968; active means well fitted curve in the direction sought with a large enough effect in the repeat runs; an effect the other way counts as inactive or inconclusive; further: nearly all actives have a fitted effect of over 55% in size). In a few lines:
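Cytotoxicity was multiplexed with the Nrf2/ARE luciferase assay in the same wells. Stably transfected HaCaT keratinocytes were treated with test compounds for 23 h at 37 C. Cell viability was then measured by CellTiter-Fluor fluorescence.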

The nature of assay [2]: Nuclear factor erythroid 2-related factor 2/antioxidant responsive element (Nrf2/ARE) small molecule agonists: luciferase reporter gene qHTS assay in human keratinocytes (AID 1919969). Further: nearly all actives have a fitted effect of over 35% in size. Further: potency means the concentration at half of the fitted maximal effect.
In assay [3] the target is Gonadotropin-releasing hormone receptor (Homo sapiens) (UniProt P30968). The experiment in a line: Human gonadotropin-releasing hormone receptor (GnRHR) small molecule agonists, calcium flux assay in GnRHR-HEK293 cells (AID 1920063). Further: nearly all actives have a fitted effect of over 35% in size. In a few lines:
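Agonist activity was measured as intracellular calcium flux in HEK293 cells engineered to stably express human GnRHR. After dye loading for 1 hour at 37 C, compounds in DMSO were added and fluorescence was followed for 3 minutes.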
For orientation: Calcium flux is commonly read through the fluorescence of an indicator in the cells.

Assay [4] addresses KiSS-1 receptor (Homo sapiens) (UniProt Q969F8). In words: Human kisspeptin (KISS1R) small molecule agonists, calcium flux assay in KISS1R-HEK293 cells (AID 1920064; active means well fitted curve in the direction sought with a large enough effect in the repeat runs; an effect the other way counts as inactive or inconclusive). In outline: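 Agonist activity is monitored as intracellular calcium rise in engineered HEK293 cells carrying human KISS1R. Cells are dye-loaded for 1 h at 37 C before compound addition, and fluorescence is recorded for 3 min.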

Assay [5] in a line: p53 small molecule agonists, cell-based qHTS assay with human liver microsomes (AID 1963577). In a few lines:
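Fluorescence of the beta-lactamase reporter in p53RE-bla cells, detected with LiveBLAzer substrate (2 h, room temperature, dark), served as the read-out after 16 h compound exposure at 37 C with human liver microsomes and NADPH, each 0.5 mg/mL final.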
Background: Quantitative high-throughput screening tests each substance at several concentrations.

The nature of assay [6]: p53 small molecule agonists, cell-based qHTS assay with rat liver microsomes (AID 1963578). In outline:
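Cells carrying a p53 response element–beta-lactamase reporter were plated and rested 5 h, then dosed with compound in DMSO plus rat liver microsomes and NADPH, each at 0.5 mg/mL final. After 16 h at 37 C, LiveBLAzer substrate was added for 2 h.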

The nature of assay [7]: p53 small molecule agonists, cell-based qHTS assay with human liver microsomes: qHTS cell viability counter screen (AID 1963579). Further: nearly all actives have a fitted effect of over 45% in size. Further: potency means the concentration at half of the fitted maximal effect. In outline: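 Cytotoxicity counter screen: p53RE-bla, 4,000 cells/well; 5 h settle, 37 C/5% CO2; cpd + HLM 0.5 mg/mL + NADPH 0.5 mg/mL (final); 16 h, 37 C; CellTiter-Glo, 30 min RT, luminescence.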
A short description of assay [8]: p53 small molecule agonists, cell-based qHTS assay with rat liver microsomes: qHTS cell viability counter screen (AID 1963580). Further: nearly all actives have a fitted effect of over 45% in size. In outline:
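Rat liver microsome (0.5 mg/mL final) and NADPH (0.5 mg/mL final) co-incubation with compounds for 16 h at 37 C on HCT-116 p53RE-bla cells; cytotoxicity taken from intracellular ATP luminescence.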

Assay [9] can be described thus: p53 small molecule agonists, cell-based qHTS assay: qHTS cell viability counter screen (AID 1963581). Further: nearly all actives have a fitted effect of over 45% in size. In outline: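 Viability was counter-screened in parallel with the p53 agonist reporter by measuring intracellular ATP luminescence in the same HCT-116 p53RE-bla wells after 16 h compound treatment at 37 C.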
Assay [10] is described as follows: cAMP Responsive Elements (CRE) small molecule agonists, cell-based qHTS assay (AID 1963590). In outline:
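Cells carrying a CRE-driven beta-lactamase reporter (HEK 293T) are seeded, incubated overnight (18 h), and treated with test compounds for 3 h at 37 C; reporter activity is then detected with a FRET substrate after 2 h at room temperature.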

Assay [11] in a line: cAMP Responsive Elements (CRE) small molecule antagonists, cell-based qHTS assay (AID 1963591; active means well fitted inhibition curve with a large enough effect in the signal ratio in the repeat runs, not every such curve was filed as active; the % refers to the signal ratio). In outline: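 Cells (CRE-bla HEK 293T, DMEM with 10% dialyzed FBS and 25 mM HEPES) are seeded and incubated 18 h. Compounds are added with NKH477 agonist at 0.25 uM final for 3 h, then FRET substrate for 2 h.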
The target in assay [12] is Beta-2 adrenergic receptor (Homo sapiens) (UniProt P07550). The experiment in a line: Adrenergic beta2 receptor (ADRB2) small molecule antagonists, cell-based qHTS assay (AID 1963592). Further: series mostly up to about 92 µM; nearly all actives have a fitted effect of over 50% in size. In outline: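 Assay format: CHO-ADRB2 cells, 18-20hr seeding at 37C/5% CO2, then compound plus 1nM isoproterenol agonist mix for 0.5hr RT. Homogeneous time-resolved fluorescence cAMP detection after 1hr, expressed as 665/615 nm ratio.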
Sequence of Beta-2 adrenergic receptor (Homo sapiens) (P07550 whole entry, looked up): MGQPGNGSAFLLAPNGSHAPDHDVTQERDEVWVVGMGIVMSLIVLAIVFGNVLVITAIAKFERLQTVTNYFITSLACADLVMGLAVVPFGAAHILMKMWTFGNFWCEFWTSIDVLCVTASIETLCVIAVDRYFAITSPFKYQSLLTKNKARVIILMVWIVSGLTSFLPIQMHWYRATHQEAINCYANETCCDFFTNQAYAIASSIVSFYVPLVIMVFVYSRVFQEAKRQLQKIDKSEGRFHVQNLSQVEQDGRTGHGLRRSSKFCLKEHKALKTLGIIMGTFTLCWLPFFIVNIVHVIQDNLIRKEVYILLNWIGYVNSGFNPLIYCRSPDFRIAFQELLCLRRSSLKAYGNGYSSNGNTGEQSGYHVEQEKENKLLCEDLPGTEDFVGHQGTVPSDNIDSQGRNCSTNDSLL

The target is the same in assay [13]. In words: Adrenergic beta2 receptor (ADRB2) small molecule agonists, cell-based qHTS assay (AID 1963593).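 Further: CHO cells stably overexpressing human ADRB2.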 In outline:
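CHO cells stably over-expressing ADRB2 were plated overnight at 37C, then dosed with compounds plus a stimulation mix containing 100uM IBMX and 25uM Ro-20-1724 for 0.5hr at room temperature. cAMP was measured by HTRF competition, 1hr.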

Assay [14] has as its target D(2) dopamine receptor (Homo sapiens) (UniProt P14416). The experiment in a line: Dopamine D2 receptor (DRD2) small molecule agonists, cell-based qHTS assay (AID 1963594). Further: nearly all actives have a fitted effect of over 35% in size. In outline: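 cAMP accumulation in DRD2-HEK293 cells measured by HTRF after 1 h detection; compounds added 10 min before NKH477 (200nM […]) forskolin-analogue stimulation, 30 min at room temperature, with Ro20-1724 present at 0.1 mM final.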

For assay [15] the target is unchanged. In words: Dopamine D2 receptor (DRD2) small molecule antagonists, cell-based qHTS assay (AID 1963595; active means well fitted inhibition curve with a large enough effect in the signal ratio in the repeat runs, with a control signal flat; the % refers to the signal ratio). In a few lines: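 HTRF cAMP read-out at 665 and 620 nm emission (340 nm excitation). Antagonist mode: compounds were tested against 12 nM quinpirole in DRD2-HEK293 cells, with 200 nM NKH477 raising cAMP and 0.1 mM Ro20-1724 blocking its breakdown.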
A short description of assay [16]: G protein-coupled receptor (GPCR) small molecule agonists, calcium flux assay: HEK293 wild type cell line counter screen (AID 1920065). In outline: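 Seed cells, incubate 18 h (37 C, 5% CO2); add calcium dye, 1 h at 37 C; pin-transfer compounds, ATP control or DMSO; read fluorescence 480/540 nm each second for 3 min.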
The target in assay [17] is 5-hydroxytryptamine receptor 2A (Homo sapiens) (UniProt P28223). In words: 5-hydroxytryptamine receptor 2A (HTR2A) small molecule antagonists, cell-based qHTS assay (AID 1963586). Further: nearly all actives have a fitted effect of over 45% in size. Further: potency means the concentration at half of the fitted maximal effect. In outline: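 CHO cells stably expressing human HTR2A were plated for 18 h at 37 C, then loaded with calcium dye for 1 h. Compounds were preincubated 5 min at room temperature before DOI (4 nM solution) was added. Kinetic fluorescence was read for 3 min.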
Sequence of 5-hydroxytryptamine receptor 2A (Homo sapiens) (P28223 whole entry, looked up): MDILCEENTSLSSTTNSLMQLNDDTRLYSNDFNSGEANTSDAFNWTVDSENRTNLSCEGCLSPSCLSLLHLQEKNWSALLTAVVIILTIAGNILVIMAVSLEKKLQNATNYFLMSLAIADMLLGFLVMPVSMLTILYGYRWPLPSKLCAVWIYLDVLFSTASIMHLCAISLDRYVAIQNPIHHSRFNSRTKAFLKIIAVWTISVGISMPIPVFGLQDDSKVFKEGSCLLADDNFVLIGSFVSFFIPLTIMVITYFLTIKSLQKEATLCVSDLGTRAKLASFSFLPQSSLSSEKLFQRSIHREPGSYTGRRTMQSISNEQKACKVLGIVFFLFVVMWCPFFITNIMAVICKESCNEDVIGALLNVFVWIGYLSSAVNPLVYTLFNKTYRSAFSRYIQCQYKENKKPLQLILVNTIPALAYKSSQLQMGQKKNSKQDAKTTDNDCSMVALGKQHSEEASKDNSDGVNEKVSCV

Assay [18] has the same target. The experiment in a line: 5-hydroxytryptamine receptor 2A (HTR2A) small molecule agonists, cell-based qHTS assay (AID 1963587). Further: nearly all actives have a fitted effect of over 30% in size. In outline:
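Kinetic calcium-flux fluorescence (2 min, 1 sec intervals) after compound addition in agonist mode. HTR2A-CHO cells were cultured 18 h, then dye-loaded 1 h at 37 C.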

The target in assay [19] is Muscarinic acetylcholine receptor M1 (Homo sapiens) (UniProt P11229). In words: Cholinergic receptor muscarinic 1 (CHRM1) small molecule antagonists, cell-based qHTS assay (AID 1963588). Further: nearly all actives have a fitted effect of over 40% in size. In outline: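 Compounds were tested at 15 concentrations in three independent runs. Dye-loaded CHRM1-CHO cells were exposed 5 min at room temperature before stimulation by acetylcholine added at 50nM. Intracellular calcium was read kinetically on FDSS for 3 min.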
Sequence of Muscarinic acetylcholine receptor M1 (Homo sapiens) (P11229 whole entry, looked up): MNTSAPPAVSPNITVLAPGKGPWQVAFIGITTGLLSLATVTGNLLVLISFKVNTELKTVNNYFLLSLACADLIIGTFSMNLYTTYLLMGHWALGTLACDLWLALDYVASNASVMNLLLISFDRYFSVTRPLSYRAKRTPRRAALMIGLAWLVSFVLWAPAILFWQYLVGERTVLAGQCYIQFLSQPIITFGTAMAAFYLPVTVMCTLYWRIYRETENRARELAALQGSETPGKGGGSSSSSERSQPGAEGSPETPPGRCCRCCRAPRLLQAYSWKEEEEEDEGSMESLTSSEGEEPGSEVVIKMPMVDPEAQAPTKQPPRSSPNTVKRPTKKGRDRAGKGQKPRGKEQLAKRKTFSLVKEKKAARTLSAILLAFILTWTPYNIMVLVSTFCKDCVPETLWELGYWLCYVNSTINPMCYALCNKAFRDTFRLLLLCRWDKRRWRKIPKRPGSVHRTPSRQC

Assay [20] shares this target. In words: Cholinergic receptor muscarinic 1 (CHRM1) small molecule agonists, cell-based qHTS assay (AID 1963589). Further: nearly all actives have a fitted effect of over 35% in size. In a few lines: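 Cells were plated and incubated 18 h at 37 C/5% CO2, loaded with calcium dye for 1 h at 37 C, then treated with compounds in DMSO. Fluorescence was recorded kinetically at 1 sec intervals.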

Values joined by “and” are separate entries in the source; they are usually repeats but may differ in a detail not shown here. Equal entries are not always repeated. Inconclusive results are not listed. The source holds several records for some structures; these can differ, active in one and inactive in another. Active and inactive are the calls of the source. Unless noted, the call rests on the fitted dose curve.

Sequence of Gonadotropin-releasing hormone receptor (Homo sapiens) (P30968 whole entry, looked up): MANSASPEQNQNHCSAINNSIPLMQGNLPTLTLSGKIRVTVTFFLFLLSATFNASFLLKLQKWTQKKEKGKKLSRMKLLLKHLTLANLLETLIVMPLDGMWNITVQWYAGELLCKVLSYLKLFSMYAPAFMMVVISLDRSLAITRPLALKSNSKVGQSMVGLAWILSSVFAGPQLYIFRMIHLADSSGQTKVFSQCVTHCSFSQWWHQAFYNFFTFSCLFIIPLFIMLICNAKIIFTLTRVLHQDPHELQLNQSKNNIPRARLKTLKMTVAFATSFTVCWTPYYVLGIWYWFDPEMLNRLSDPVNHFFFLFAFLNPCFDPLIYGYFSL
Sequence of KiSS-1 receptor (Homo sapiens) (Q969F8 whole entry, looked up): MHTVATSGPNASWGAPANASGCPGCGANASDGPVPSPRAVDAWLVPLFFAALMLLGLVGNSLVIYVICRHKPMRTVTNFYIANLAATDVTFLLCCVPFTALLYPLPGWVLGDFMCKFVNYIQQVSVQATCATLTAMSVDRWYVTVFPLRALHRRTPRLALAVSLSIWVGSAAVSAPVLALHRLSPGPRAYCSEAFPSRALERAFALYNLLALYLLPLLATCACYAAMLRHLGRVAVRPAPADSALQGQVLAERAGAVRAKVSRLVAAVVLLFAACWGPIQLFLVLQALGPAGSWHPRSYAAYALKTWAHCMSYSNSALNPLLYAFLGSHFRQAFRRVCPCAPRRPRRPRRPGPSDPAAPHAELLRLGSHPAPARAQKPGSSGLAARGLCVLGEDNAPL
Sequence of D(2) dopamine receptor (Homo sapiens) (P14416 whole entry, looked up): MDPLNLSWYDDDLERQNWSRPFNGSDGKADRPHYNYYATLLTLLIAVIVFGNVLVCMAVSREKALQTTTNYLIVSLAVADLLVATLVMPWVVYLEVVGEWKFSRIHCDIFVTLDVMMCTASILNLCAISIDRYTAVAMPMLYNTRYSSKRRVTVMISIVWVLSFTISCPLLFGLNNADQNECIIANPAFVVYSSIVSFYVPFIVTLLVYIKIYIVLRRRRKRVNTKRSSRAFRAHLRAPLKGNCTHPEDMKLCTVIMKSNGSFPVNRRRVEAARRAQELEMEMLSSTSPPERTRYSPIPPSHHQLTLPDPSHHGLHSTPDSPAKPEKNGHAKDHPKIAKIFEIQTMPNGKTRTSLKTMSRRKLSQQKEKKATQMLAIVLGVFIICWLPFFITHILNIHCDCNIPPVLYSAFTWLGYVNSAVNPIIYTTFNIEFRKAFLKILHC

As to `OC[C@@H](O)[C@H](O)[C@H](O)[C@@H](O)CO`, the Potency entry in [1], in assay [2], in assay [3], in assay [4], in assay [5] and in assay [6] was “inactive” in each case. Moreover, the Potency result in [7], in assay [8], in assay [9], in assay [10], in assay [11] and in assay [12] was “inactive” in each case. Besides, the Potency entry in assay [13], in [14] and in assay [15] was “inactive” in each case.

Take `O=C(O)/C=C\C(=O)O`: the Potency result in assay [1], in [2], in [3], in assay [4], in assay [16] and in [18] was “inactive” throughout. The Potency entry in [19], in assay [20], in [10], in [11], in [12] and in [13] was “inactive” in each case. Also, the Potency entry in [14] and in [15] was “inactive” in each case. For the same molecule, in [17], the Potency was 27.5 µM (active) and 3.75 µM (active) and inactive.

Take `CCCCNC(N)=O`: the Potency result in assay [1], in assay [2], in [3], in assay [4], in assay [5] and in assay [6] was “inactive” in each case. Besides, the Potency result in [7], in assay [8], in assay [9], in assay [17], in [18] and in assay [20] was “inactive” each time. For the same molecule, the Potency entry in [10], in assay [11], in [13], in [14] and in assay [15] was “inactive” each time.

On to `C[C@H]1C[C@H]2[C@@H]3CCC4=CC(=O)C=C[C@]4(C)[C@@]3(F)[C@@H](O)C[C@]2(C)[C@@]1(O)C(=O)CO`, for which the Potency result in assay [1], in [2], in assay [3], in assay [4], in assay [5] and in assay [6] was “inactive” throughout. In addition, the Potency entry in [8], in assay [9], in assay [10], in [11], in assay [12] and in [13] was “inactive” in each case. The Potency result in assay [14] and in assay [15] was “inactive” in each case. Besides, the Potency entry in assay [7] was “inactive and 793 nM (active)”.

With `Cc1ccc2c(c1)C(=O)OC2=O`, the Potency result in assay [1], in assay [2], in assay [3], in assay [4], in assay [5] and in assay [6] was “inactive” throughout. In addition, the Potency entry in assay [7], in assay [8], in assay [9], in assay [17], in assay [18] and in [19] was “inactive” in each case. Besides, the Potency result in assay [20], in assay [11], in [12], in assay [13], in [14] and in [15] was “inactive” throughout.

For the molecule `Cc1ncc(CO)c(CO)c1O`, the Potency entry in [1], in assay [2], in [3], in assay [4], in [5] and in [6] was “inactive” in each case. For the same molecule, the Potency result in assay [7], in [8], in [9], in assay [17], in assay [18] and in assay [19] was “inactive” throughout. Further, the Potency entry in [20], in assay [10], in assay [11], in [12], in assay [13] and in [14] was “inactive” throughout. Besides, the Potency result in assay [15] is “inactive”.

Consider `Cc1cnc(NC(=O)C2=C(O)c3ccccc3S(=O)(=O)N2C)s1`, for which the Potency result in assay [1], in assay [2], in assay [3], in assay [4], in assay [5] and in [6] was “inactive” throughout. Besides, the Potency entry in assay [7], in [8], in assay [9], in [10], in assay [11] and in [12] was “inactive” each time. In addition, the Potency result in [13], in assay [14] and in assay [15] was “inactive” throughout.

Turning to `Nc1ccc2c(c1)C(=O)c1ccccc1C2=O`, the Potency entry in assay [1], in assay [3], in assay [4], in assay [5], in [6] and in assay [8] was “inactive” each time. For the same molecule, the Potency result in assay [9], in assay [17], in assay [18], in [19], in assay [20] and in assay [11] was “inactive” in each case. For the same molecule, the Potency result in assay [12] is “inactive”. In addition, the Potency in assay [2] was 756 nM (active) and 243 nM (active); in assay [7], “inactive and 4.08 µM (active)”.
